This excerpt belongs to a sample that is enriched for hits.
HBB splice mod: hemoglobin beta splicing modulation; Potency, µM (highest dose often 46.1 µM), for inactives: at the highest dose activation, usual class: activators; AID 925; 65,000 compounds, 0.06% hits; HBB splicing reporter cell assay, activation; EGFP reporter with mutant IVS2-654 intron; response scale: normalised to 500 nM splice-correcting PNA; also: potency is read from the fitted curve at half-maximal effect; 0% is about no effect
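Compounds were applied for 2 days to HeLa EGFP-654 cells, 500/well in Optimem with 2% FCS. The reporter's EGFP is disrupted by mis-splicing of beta-globin intron IVS2-654. Readout: summed well GFP fluorescence from 488 nm laser scanning; reference was 500 nM antisense […] 654 PNA.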
Imprint erasure: genomic imprint erasure induction; Potency, µM (doses to about 60.7 µM), inactives show top-dose activity change, positive = activation, hits mostly activators; 110,000 compounds, 0.02% hits; mouse ES Peg3-LacZ reporter, beta-gal luminescence, 40 h; also: potency is read from the fitted curve at half-maximal effect
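Each well holds 300 Peg3LacZ-Neo (maternal) female ES cells incubated 40 h at 37C, 5% CO2. LacZ is measured by BetaGlo luminescence, with AC50 and maximum efficacy derived from dose-response curves.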
IkB sig inh: IkB pathway inhibition in ABC-DLBCL cells; 110,000 compounds, 0.04% hits; AID 445; ABC-DLBCL IkBa-CBG/CBR dual luciferase ratio, 4 h; response scale: scaled: untreated 0%, proteasome inhibitor 100%; Potency, µM (titrated, usually from 57.1 µM), for the others: at the highest dose IkBa stabilization activation; active = well fitted curve in the direction sought with a large enough effect in the signal ratio, not every such curve was filed as active; inconclusive = small, poorly fitted or top-dose-only effect, or a change in a side signal; the % refers to the signal ratio;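 also: potency is read from the fitted curve at half-maximal effect; the direction sought is a rising ratio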
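Curves were fitted separately to fusion (green), unfused (red) and ratio luminescence, then classed by r2, magnitude and activity. Cells: OCI-Ly3, 4 h compound plus doxycycline at 37C; 10 uM MG-132 defined full response.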
CRE Fsk mod: CRE-bla signaling modulation under forskolin stimulation; CHO CRE-bla reporter (cAMP response element driving beta-lactamase), forskolin EC10, beta-lactamase ratio; Potency, µM (doses to about 38.2 µM), inactives show at the top dose activity change, negative = inhibition, actives largely listed as activators; 71,000 compounds, 2.5% hits; AID 662; active = well fitted activation curve with a large enough effect in the signal ratio, with a control signal flat, not every such curve was filed as active; inconclusive = small, poorly fitted or top-dose-only effect, or effect the other way, or a change in a side signal; the % refers to the signal ratio; also: potency is read from the fitted curve at half-maximal effect; % of control where 0% means no effect
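Using CellSensor CRE-bla CHO cells in Opti-MEM with 0.5% dialyzed FBS, compounds were titrated with EC10 NKH 477 for 3 h at 37 °C. CCF4 ratio (460/530 nm) gave %Activity; AC50 derived.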
GFP derepression: epigenetic GFP locus derepression in mouse cells; mouse C127i GFP locus derepression, cytometry, 30 h; Potency, µM (top dose mostly 46.1 µM), without a hit: at the top dose GFP derepression (activation); 68,000 compounds, 0.09% hits; also: % of control where 0% means no effect
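Derepression screen: silenced CMV-GFP reporter in murine C127i cells, 30 h compound incubation at 37 C, washed cells imaged by laser-scanning cytometer to enumerate GFP-expressing objects of 20 to 120 um.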
CHO via 24h: CHO cell toxicity at 24 h by ATP luminescence; activity, negative = viability loss, % at 46.1 µM; CRE-bla CHO viability, ATP luminescence, 24 h; shares compounds with CRE Fsk mod; 120 tested, under 10 active
CHO tox 40h: CHO cell toxicity at 40 h by ATP luminescence. Potency, µM, inactives show max response, usual class: inhibitors. 120 tested, under 10 active. AID 906. CRE-bla CHO viability, ATP luminescence, 40 h. shares compounds with CRE Fsk mod
CREB luc CRC: boosts CRE luciferase signal in HEK293 cells; shares compounds with CRE Fsk mod; HEK293 CRE-luc2P, NKH477 EC10 potentiation, luminescence, 4 h; Potency, µM (doses to about 38.3 µM), inactives show at the highest dose activity, positive = activation, most hits filed as activators; 120 compounds, 80% hits
An asterisk follows results filed as active; ? = inconclusive; · = not tested or not shown; ! = a repeat was not active; [ ] = dose if it differs, or a comment. Unless noted, calls follow the shape of the dose curve; as a rule, active = well fitted curve in the direction sought with a large enough effect; inconclusive = small, poorly fitted or top-dose-only effect, or another doubt; inactive = no such curve, though single readings can be large; an effect the other way counts as inactive or inconclusive.

SMILES	HBB splice mod	Imprint erasure	IkB sig inh	CRE Fsk mod	GFP derepression	CHO via 24h	CHO tox 40h	CREB luc CRC
CCCC(=O)N1CCc2cc(OC)c(OC)cc2C1COc1ccc(C(=O)OC)cc1 (centres undefined)	·	-12.4%[10.9 µM]	-2.8%	·	·	·	·	·
CC(C)n1c(Nc2ccccc2)nc2ccccc21	0.2%	-2.5%	-3.1%	26.7%	0.0%	·	·	·
CCOC(=O)c1cc(S(=O)(=O)Nc2ccccc2OCC)[nH]n1	·	-7.9%[10.9 µM]	1.1%	·	·	·	·	·
Cc1ccc(Cl)cc1NS(=O)(=O)c1cc2c3c(c1)CC(=O)N3CCC2	·	-16.2%[10.9 µM]	0.9%	·	·	·	·	·
Cc1ccc2c(C)nc(Nc3nc(CSc4nnnn4-c4ccccc4)cc(=O)[nH]3)nc2c1	-0.1%[57.5 µM]	-16.7%	0.3%	?	4.3%	-13.5	-29.2%	3.16µM*
CCOc1cc(C2c3c(oc4cc(C)c(Cl)cc4c3=O)C(=O)N2Cc2ccco2)ccc1O (centres undefined)	0.1%	-1.5%	1.0%	12.6µM*	5.7%	-20.9	-24.6%	0.794µM*
CC(C)(C(=O)O)c1ccc([C@@H](O)CCCN2CCC(C(O)(c3ccccc3)c3ccccc3)CC2)cc1	-0.6%	·	-1.5%	?	4.5%	·	·	·
CCOc1ccc(-c2cc(CCCC(=O)Nc3cccc(OC)c3)no2)cc1	-0.3%	-45.0%	3.16µM*	?	·	·	·	·
COc1ccc([C@@H]2CNC(=O)C2)cc1OC1CCCC1	-0.5%[20.6 µM]	-5.1%	0.0%	0.01µM*!	1.0%	-6.1	-11.7%	0.0282µM*
Cc1nn(-c2ccccc2)c2sc(C(=O)N3CCCCC3)cc12	-0.2%[57.5 µM]	-17.5%	?	3.16µM*	-1.6%	-18.2	?	10µM*
Cn1c(C(=O)NCCCN2CCCC2=O)cc2c(=O)n(C)c3ccccc3c21	-0.8%	-9.0%	0.6%	3.98µM*	·	-8.3	-21.0%	12.6µM*
CCN(CC)c1nc2ccccc2n2cnnc12	1.1%	-9.1%	0.3%	12.6µM*	-2.5%	-10.8	?	12.6µM*
COc1cccc(C(=O)Nc2c3c(nn2-c2ccc(C)cc2C)CS(=O)(=O)C3)c1OC	·	-14.5%[10.9 µM]	-3.0%	·	·	·	·	·
COc1cccc(-c2nn(C)c3sc(C(=O)N4CCN(c5ccccn5)CC4)cc23)c1	-1.7%	-33.2%	?	?	5.8%	·	·	·
CCn1c2ccccc2c2nnc(SCC(=O)Nc3ccccc3OC)nc21	·	-3.3%[10.9 µM]	0.7%	·	·	·	·	·

Bioassay records deposited in PubChem BioAssay by National Center for Advancing Translational Sciences (NCATS).
